Sampled rows, rich in hits. Any-hit rate of the full collection: about 19%.
TDP1 inh – qHTS Assay for Inhibitors of Tyrosyl-DNA Phosphodiesterase (TDP1). recombinant TDP1, AlphaScreen DNA substrate cleavage. Potency, µM (series often up to 130 µM), for inactives: at the top dose activity change, negative = inhibition, most hits filed as inhibitors. 350,000 compounds, 0.28% hits; also: potency is read from the fitted curve at half-maximal effect; % is scaled to controls: 0 for no effect and ±100 for the full control effect; nearly all actives have a fitted effect of over 40% in size
Target sequence (Q9NUW8 whole entry, looked up): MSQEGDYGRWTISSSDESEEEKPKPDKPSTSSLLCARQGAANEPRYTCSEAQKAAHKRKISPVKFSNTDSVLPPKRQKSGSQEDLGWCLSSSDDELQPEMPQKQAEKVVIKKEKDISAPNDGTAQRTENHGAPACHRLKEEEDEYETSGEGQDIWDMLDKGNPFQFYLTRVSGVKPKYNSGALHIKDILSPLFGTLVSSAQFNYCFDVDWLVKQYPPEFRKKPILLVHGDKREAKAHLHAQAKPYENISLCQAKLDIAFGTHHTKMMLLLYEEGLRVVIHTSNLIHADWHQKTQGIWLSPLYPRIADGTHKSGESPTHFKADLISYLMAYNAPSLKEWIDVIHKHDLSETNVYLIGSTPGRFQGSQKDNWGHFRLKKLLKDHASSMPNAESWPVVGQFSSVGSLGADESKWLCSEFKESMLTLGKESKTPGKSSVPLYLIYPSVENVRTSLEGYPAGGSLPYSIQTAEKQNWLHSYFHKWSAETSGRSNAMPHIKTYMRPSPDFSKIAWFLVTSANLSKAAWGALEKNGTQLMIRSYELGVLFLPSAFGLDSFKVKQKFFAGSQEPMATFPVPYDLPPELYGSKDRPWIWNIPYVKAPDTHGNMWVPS
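Recombinant human Tdp1 (E. coli-expressed, 1 nM final) preincubated with compounds 15 min at room temperature, then 5'-biotin/3'-phosphotyrosine-FITC DNA substrate (15 nM final) added for 5 min. AlphaScreen beads (10 ug/ml final) added 10 min; cleavage lowers signal.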
HepG2 viability – qHTS for Inhibitors of TGF-b: Cytotox Counterscreen | HepG2 CAGA-GFP viability, ATP luminescence, 18 h | 410,000 compounds, 0.76% hits | Potency, µM (highest dose often 46.1 µM), for the others: at the top dose activity change, negative = cytotoxicity, most hits filed as cytotoxic; also: potency is read from the fitted curve at half-maximal effect
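HepG2 CAGA-GFP cells (1000/well, DMEM with 1% FBS) received compound, then TGF-beta at 500 pg/mL final, and were incubated 18 hours at 37 degrees C. Viability was read by CellTiter-Glo luminescence. Media-only wells were set as complete cell-killing and DMSO as no toxicity.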
IL-1B inflam inh – qHTS for Inhibitors of Inflammasome Signaling: IL-1-beta AlphaLISA Primary Screen. THP-1 LPS/ATP IL-1B secretion, AlphaLISA, 16 h; hits give low values. activity change, % at 57.5 µM. 360,000 compounds, 4.7% hits. AID 743279, 2014; in the data active = activity change below about -50%; inconclusive = mostly about -30% to -49%; also: % is scaled to controls: 0 for no effect and ±100 for the full control effect
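Secreted IL-1B measured by AlphaLISA bead assay after 16 h compound exposure of THP-1 cells; compounds (final up to 57.5 uM) added 1 h before LPS (250 ng/mL) and ATP (1.25 mM) stimulation; lower signal means less secretion.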
TDP1 cell CPT – qHTS for Inhibitors of human tyrosyl-DNA phosphodiesterase 1 (TDP1): qHTS in cells in presence of CPT | chicken DT40 Tdp1-/-;hTDP1 cells + 20 nM CPT, ATP luminescence, 48 h | Potency, µM (series often up to 46.2 µM), without a hit: at the top dose activity change, negative = growth inhibition, hits mostly inhibitors | 420,000 compounds, 12% hits | AID 686979, 2013; also: potency is read from the fitted curve at half-maximal effect; % is scaled to controls: 0 for no effect and ±100 for the full control effect; nearly all actives have a fitted effect of over 55% in size
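Chicken DT40 Tdp1-/- cells stably complemented with human TDP1 were seeded at 400 cells/well in medium containing 20 nM camptothecin, exposed to pin-transferred compounds, and grown at 37 °C for at least 48 hr. Viability was read as ATP luminescence.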
TGFb SMAD3 inh – qHTS for Inhibitors of TGF-b | HepG2 CAGA-GFP TGF-b/SMAD3 reporter, GFP fluorescence, 18 h; TGF-beta stimulated, 500 pg/mL final | Potency, µM (top dose mostly 46.1 µM), inactives show at the top dose activity, negative = inhibition, usual class: inhibitors | AID 588855, 2011 | 410,000 compounds, 1.2% hits; also: potency is read from the fitted curve at half-maximal effect; % is scaled to controls: 0 for no effect and ±100 for the full control effect; nearly all actives have a fitted effect of over 65% in size
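Inhibition was scored as loss of TGF-beta-induced (500 pg/mL final, 18 hours, 37 degrees C) GFP in HEPG2 cells carrying a CAGA-GFP reporter, in DMEM with 1% FBS. Well GFP was summed per cell; Activity was normalised to unstimulated and stimulated DMSO wells, then concentration-response fitting.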
TDP1 cell noCPT – qHTS for Inhibitors of human tyrosyl-DNA phosphodiesterase 1 (TDP1): qHTS in cells in absence of CPT; 420,000 compounds, 15% hits; DT40 Tdp1-/- hTDP1 cells, no CPT, ATP luminescence, 48 h; Potency, µM (doses to about 46.2 µM), for the others: at the highest dose activity change, negative = growth inhibition, usual class: inhibitors; also: potency is read from the fitted curve at half-maximal effect; % is scaled to controls: 0 for no effect and ±100 for the full control effect; nearly all actives have a fitted effect of over 55% in size
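Chicken DT40 Tdp1-/- cells complemented with human TDP1, screened without camptothecin (DMSO vehicle only), 400 cells/well. Compounds pin-transferred, cells incubated at 37 °C for at least 48 hr. Growth read as ATP-dependent luminescence (CellTiter-Glo, 30 min at RT).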
Starred values were filed as active, the others as inactive; [ ] = remark or other dose. Unless noted, calls follow the shape of the dose curve; as a rule, active = well fitted curve in the direction sought with a large enough effect; inconclusive = small, poorly fitted or top-dose-only effect, or another doubt; inactive = no such curve, though single readings can be large; an effect the other way counts as inactive or inconclusive.

For NC(=O)C1CCN(C(=O)C2CCC(=O)N(Cc3ccc(Cl)cc3)C2)CC1 (configuration not stated) the results were HepG2 viability -13.8%, IL-1B inflam inh 11.6, TDP1 cell CPT -4.1%, TGFb SMAD3 inh -6.3% and TDP1 cell noCPT -4.5%.
For O=C(/C=C/c1cccc([N+](=O)[O-])c1)Nc1ccc(Cl)cn1 the results were TDP1 inh -7.1%, HepG2 viability 4.0%, IL-1B inflam inh -8.0, TDP1 cell CPT inconclusive, TGFb SMAD3 inh 14.1% and TDP1 cell noCPT 2.59µM*.
Screening CSc1ccc(CN(C)CC(=O)Nc2ccccc2Br)cc1 returned TDP1 inh -0.6%, HepG2 viability -21.4%, IL-1B inflam inh 0.5, TDP1 cell CPT 23.1µM*, TGFb SMAD3 inh inconclusive and TDP1 cell noCPT inconclusive.
For O=C(NN=Cc1cccc(O)c1O)c1ccccc1 the results were HepG2 viability -42.5%, IL-1B inflam inh 134.5, TDP1 cell CPT 2.59µM*, TGFb SMAD3 inh -15.2% and TDP1 cell noCPT 4.61µM*.
`O=C(CN1C(=O)c2ccccc2C1=O)NC1CCS(=O)(=O)C1` (configuration not stated) gave HepG2 viability 2.7%, IL-1B inflam inh -11.9, TDP1 cell CPT -5.9%, TGFb SMAD3 inh -0.5% and TDP1 cell noCPT -0.5%.
For O=C1OCC2=C1C(c1ccc3c(c1)OCO3)Sc1ccccc1N2 (configuration not stated) the results were TDP1 inh 4.4%, HepG2 viability 2.9%, IL-1B inflam inh -11.3, TDP1 cell CPT 13µM*, TGFb SMAD3 inh -3.8% and TDP1 cell noCPT 20.6µM*.
COc1ccc(C2C3C=CCC(c4cccc(-c5ccc(C)cc5)c4)C3C(=O)N2Cc2ccccc2)cc1Cl (configuration not stated) was read as TDP1 inh 3.2%, HepG2 viability -29.2%, IL-1B inflam inh 7.5, TDP1 cell CPT 23.1µM*, TGFb SMAD3 inh inconclusive and TDP1 cell noCPT 13µM*.
CCOc1ccc(-c2nonc2NC(=O)c2ccccc2C)cc1 was read as TDP1 inh 2.3%, HepG2 viability -25.0%, TDP1 cell CPT inconclusive, TGFb SMAD3 inh -0.7% and TDP1 cell noCPT inconclusive.
N[C@@H](C(=O)O)c1ccc(O)c(C(=O)O)c1 was read as TDP1 inh inconclusive, HepG2 viability -8.4%, TDP1 cell CPT 14.1%, TGFb SMAD3 inh -15.9% and TDP1 cell noCPT -10.8%.
Screening c1ccc(COc2ccccc2CNC23CC4CC(CC(C4)C2)C3)cc1 returned TDP1 inh 0.0%, HepG2 viability 10µM*, IL-1B inflam inh -95.3*, TDP1 cell CPT 18.4µM*, TGFb SMAD3 inh inconclusive and TDP1 cell noCPT 14.6µM*.
COc1ccc(C2CC(=O)c3cnc(NC(=O)c4ccccc4)nc3C2)c(OC)c1 (configuration not stated) was read as TDP1 inh 8.3%, HepG2 viability -21.7%, IL-1B inflam inh 0.0, TDP1 cell CPT 6.51µM*, TGFb SMAD3 inh inconclusive and TDP1 cell noCPT 7.31µM*.
Clc1ccc(NNc2ccnc3cc(Cl)ccc23)cc1 was read as TDP1 inh 11.8%, HepG2 viability -9.2%, IL-1B inflam inh -29.8, TDP1 cell CPT inconclusive, TGFb SMAD3 inh 3.9% and TDP1 cell noCPT inconclusive.
Cc1cc(C)nc(-n2nc(C)c3c2N(Cc2ccccc2F)C(=O)CC3c2ccc(Cl)cc2)n1 (configuration not stated) was read as TDP1 inh 2.6%, HepG2 viability -23.0%, TDP1 cell CPT 23.1µM*, TGFb SMAD3 inh 0.3% and TDP1 cell noCPT 23.1µM*.
COc1ccc(S(=O)(=O)N2CCc3ccccc32)cc1C(=O)NCCc1ccc(S(N)(=O)=O)cc1 was read as TDP1 inh 0.9%, HepG2 viability -3.6%, IL-1B inflam inh -11.7, TDP1 cell CPT -0.6%, TGFb SMAD3 inh -25.8% and TDP1 cell noCPT 0.7%.
`CCC(C)(C)C1CCc2[nH]nc(C(=O)N/N=C(\C)c3ccco3)c2C1` (configuration not stated) gave TDP1 inh 9.6%, HepG2 viability -66.4%, IL-1B inflam inh -87.3*, TDP1 cell CPT inconclusive, TGFb SMAD3 inh 14.1µM* and TDP1 cell noCPT inconclusive.
For Cc1cc(-c2nnc(CCC(=O)NCc3cc(F)cc(C(F)(F)F)c3)o2)no1 the results were TDP1 inh 4.7%, HepG2 viability -3.1%, IL-1B inflam inh 0.1, TDP1 cell CPT -14.2%, TGFb SMAD3 inh 14.0% and TDP1 cell noCPT -0.7%.
Screening COc1ccc([C@H]2CC(=O)C=C(c3ccc(OC(F)(F)F)cc3)C2)cc1 returned TDP1 inh -6.4%, HepG2 viability -27.2%, IL-1B inflam inh -16.7, TDP1 cell CPT inconclusive, TGFb SMAD3 inh -26.6% and TDP1 cell noCPT inconclusive.
Screening Cc1cc(C)cc(-n2ncc3c2CCCC3NC(=O)c2ccccc2N2CCOCC2)c1 (configuration not stated) returned TDP1 inh 3.7%, HepG2 viability -2.5%, IL-1B inflam inh -18.9, TDP1 cell CPT inconclusive, TGFb SMAD3 inh inconclusive and TDP1 cell noCPT 16.4µM*.
CCOC(=O)C(=CNc1ccc(N2CCOCC2)cc1)C(=O)OCC was read as TDP1 inh 5.7%, HepG2 viability -12.4%, IL-1B inflam inh -0.8, TDP1 cell CPT inconclusive, TGFb SMAD3 inh -19.2% and TDP1 cell noCPT 16.4µM*.
`O=C(Cc1cccs1)N/N=C/C(Cl)=C/c1ccccc1` gave TDP1 inh 0.0%, HepG2 viability -27.2%, IL-1B inflam inh 3.6, TDP1 cell CPT -15.6%, TGFb SMAD3 inh -25.7% and TDP1 cell noCPT -13.9%.
For CC(C)c1ccc(S(=O)(=O)N2CCC(C(=O)N3CCN(c4cccc(Cl)c4)CC3)CC2)cc1 the results were HepG2 viability -23.3%, IL-1B inflam inh 8.8, TDP1 cell CPT 25.9µM*, TGFb SMAD3 inh -6.6% and TDP1 cell noCPT inconclusive.
For CCN(CC)C(=O)c1cccc(-c2csc(C(O)c3ccccc3)n2)c1 (configuration not stated) the results were HepG2 viability -18.8%, IL-1B inflam inh 11.0, TDP1 cell CPT inconclusive, TGFb SMAD3 inh -0.2% and TDP1 cell noCPT 23.1µM*.
For C=CC(COCc1ccccc1)N(C(=O)OC(C)(C)C)S(=O)(=O)c1ccccc1Br (configuration not stated) the results were TDP1 inh -10.9%, HepG2 viability -24.8%, IL-1B inflam inh -3.8, TDP1 cell CPT inconclusive, TGFb SMAD3 inh -27.3% and TDP1 cell noCPT 16.4µM*.
`COCCn1cc(C(=S)N2CCCCC2)c2ccccc21` gave TDP1 inh -5.1%, HepG2 viability 0.0%, IL-1B inflam inh -19.2, TDP1 cell CPT 0.4%, TGFb SMAD3 inh 0.0% and TDP1 cell noCPT inconclusive.
